This is a sample that favours compounds with a hit; in the whole collection about 5.6% have one here.
H9c2 protect: protects H9c2 cardiomyocytes from peroxide injury; actives 0.63% (n = 360,000); protection from H2O2 cell death, % at 20 µM; H2O2 injury protection, ATPLite, 2 h;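 active means compounds giving at least 50% protection of heart cells from peroxide-induced death in the single-dose screen, raw or plate-pattern-corrected value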;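 further: 0% = DMSO wells with peroxide and 100% = DMSO wells without peroxide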
ALR H2O2 inh: inhibitors of human sulfhydryl oxidase ALR; inhibition, % (test concentration not listed); AID 485317; purified ALR, DTT oxidation, H2O2 HRP-luminol luminescence; P55789; actives 3.8% (n = 290,000);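 active means mean replicate inhibition above about 79%, with every replicate also reaching it, limit read from the data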
PHOSPHO1 inh: blocks human PHOSPHO1 phosphatase activity | Q8TCT1 | recombinant PHOSPHO1, absorbance phosphatase assay | inhibition, % at 13.3 µM | actives 1.1% (n = 290,000); in the data active means inhibition above about 60%
Target sequence (Q8TCT1 whole entry, looked up): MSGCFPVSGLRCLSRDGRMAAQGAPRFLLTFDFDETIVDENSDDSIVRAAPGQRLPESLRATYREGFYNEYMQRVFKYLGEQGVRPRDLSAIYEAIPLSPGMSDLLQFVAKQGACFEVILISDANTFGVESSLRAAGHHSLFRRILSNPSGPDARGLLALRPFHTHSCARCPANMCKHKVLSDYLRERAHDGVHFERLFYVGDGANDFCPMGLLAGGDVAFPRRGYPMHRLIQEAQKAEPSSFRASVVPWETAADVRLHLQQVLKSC
PfG6PD inh: PfG6PD (Plasmodium falciparum) enzyme inhibition; PfGluPho enzyme, NADPH resazurin-diaphorase fluorescence; inhibition, % at 20 µM; actives 0.78% (n = 350,000); AID 504690;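 active means inhibition reaching at least a set limit at 20 µM in the primary screen, cut at about 59% in these data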;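 further: 0% = DMSO wells with substrate and 100% = DMSO wells lacking glucose-6-phosphate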
PfM18AAP inh: blocks P. falciparum M18 aspartyl aminopeptidase; recombinant PfM18AAP, H-Glu-NHMec fluorogenic cleavage; inhibition, % at 7.35 µM; actives 1.2% (n = 290,000);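 active means inhibition above the campaign mean inhibition over all tested compounds plus 3 SD, cut at about 28% in these data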;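 further: 0% = plate median of test compound wells and 100% = 2 mM ZnCl2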
An asterisk follows results filed as active; ? = inconclusive; nt = no result given.

SMILES	H9c2 protect	ALR H2O2 inh	PHOSPHO1 inh	PfG6PD inh	PfM18AAP inh
O=C(COc1ccc(Br)cc1)NNC(=S)NC(=O)c1ccccc1[N+](=O)[O-]	18	nt	23	-22	16
Cc1ccc(CSc2nc3sc(C)c(C)c3c(=O)n2Cc2ccco2)cc1	-7	97*	19	4	3
CCCC(=O)Nc1ccc(-c2csc(NNC(C)=O)n2)cc1	-1	99*	-16	15	11
c1csc(CSc2nc3ccccc3s2)c1	-9	94*	14	1	0
Cc1ccc(C(=O)N/C(=C/c2ccco2)C(=O)N2CCCCCC2)cc1	-3	7	-3	8	11
COc1ccc2cc(CO)c3cc(OC)c(OC)cc3c2c1	5	-1	nt	-18	nt
Cc1ccc(Nc2nnc(SC(C)C(=O)NCC3CCCO3)s2)cc1 (configuration not stated)	2	7	nt	29	nt
Cc1cc(C(=O)CSc2nc3ccccc3[nH]2)c(C)n1C	4	nt	51	12	12
CN(C)C(=O)c1cccc(-c2cc(NC=O)c3ncc(-c4ccc(F)cc4)n3c2)c1	27	nt	nt	nt	nt
COc1ccc(C(C2C(=O)CC(C)(C)CC2=O)C2C(=O)CC(C)(C)CC2=O)cc1	13	97*	20	5	2
COc1ccccc1NC(=O)CSc1nnc(-c2ccc(NC(C)=O)cc2)n1C	-1	-6	106*	23	-10
CC1(C)Cc2c(sc(NC(=O)C(=O)N3CCCCC3)c2C(N)=O)CO1	4	7	7	-14	8
O=C1C2C3C=CC(O3)C2C(=O)N1N=C1CCCCC1 (configuration not stated)	5	nt	nt	-25	nt
O=C(CNc1cc([N+](=O)[O-])ccc1NCCO)Nc1cccc(S(=O)(=O)N2CCCCC2)c1	-9	97*	nt	0	nt
Cc1cc(C)cc(Cn2ncc(Cl)c(Cl)c2=O)c1	nt	96*	2	1	-17
c1cc2c(cc1-c1csc(NNC3=NCCCCC3)n1)OCCO2	nt	98*	56	41	41*
COc1cc(/C=N/NC(=O)C(=O)NCC2CCCO2)ccc1O (configuration not stated)	-1	99*	-15	-7	2
COc1ccc(OC)c(-n2c(-c3cc(-c4ccccc4)n[nH]3)n[nH]c2=S)c1	-4	66	-13	38	7
CC1(C(=O)NS(=O)(=O)C2CC2)CCN(C(=O)c2ccccc2F)C1 (configuration not stated)	-3	nt	nt	nt	nt
Cc1c(OCC(=O)NC(Cc2ccc(Cl)cc2)C(=O)O)ccc2c3c(c(=O)oc12)CCCC3 (configuration not stated)	-2	98*	23	-7	-6
Cc1c(NC(C)C)c(=O)n(-c2ccccc2)n1C	-8	97*	nt	-1	nt
O=C(OCc1cccc(C(F)(F)F)c1)c1cc(S(=O)(=O)N2CCOCC2)ccc1F	-10	-1	nt	13	nt
COc1ccc(/C=C2/C(=O)N(c3ccccc3)N=C2C)cc1OC	-3	37	25	0	25
CCn1cc(/C=C(\NC(=O)c2ccccc2F)C(=O)NCCCn2ccnc2)c2ccccc21	9	10	44	-12	3
COc1ccc(NC(=O)C2(C)CCN2Cc2ccc(OC)c3ccccc23)cc1OC (configuration not stated)	-3	nt	nt	nt	nt
SMILES	H9c2 protect	ALR H2O2 inh	PHOSPHO1 inh	PfG6PD inh	PfM18AAP inh
COc1ccc(C2C(C(=O)c3ccc(C)o3)=C(O)C(=O)N2c2cc(C)on2)cc1OC (configuration not stated)	-4	3	60*	6	9
CSc1ccc(S(=O)(=O)Nc2ccc(OCC(=O)N3CCOCC3)cc2)cc1	-1	-12	27	-2	24
Cc1ccnn1CCC(=O)N1CCCC(CCC(=O)N2CCN(c3ccccn3)CC2)C1 (configuration not stated)	-5	0	28	-5	3
C[C@@H]1CCCCO[C@@H](CN(C)C(=O)CCCN(C)C)[C@@H](C)CN([C@H](C)CO)C(=O)c2cc(NC(=O)CCC(F)(F)F)ccc2O1	-2	nt	nt	-20	nt
O=C(N/N=C/c1ccncc1)c1ccc(COc2cccc3cccnc23)cc1	64*	-20	37	-3	5
N#CCC(=O)Nc1ccc(C(=O)OCC(=O)N=c2sccn2Cc2ccccc2Cl)cc1	-10	74	nt	4	nt
CN(C)c1ccc(C2CC(=O)NC3=C2C(=O)CC(C)(C)C3)cc1 (configuration not stated)	1	?	13	0	2
Cc1cc2c([nH]c3ccccc32)c(C)n1	5	-6	39	3	2
OCC[C@@H]1C[C@H](O)[C@@H](O)[C@]2(OCc3cc(C(F)(F)F)ccc32)O1	2	nt	nt	nt	nt

Source: PubChem BioAssay (several laboratories)
